Results filed as inconclusive are left out. The source made the active and inactive calls. The rule behind the calls is not given here.

A short description of one assay: qHTS Assay for Inhibitors of Influenza NS1 Protein Function: Viral Replication TCID50. The following applies: Influenza virus replication in cells, at 10 µM, stronger effect = lower value. The text has this: Influenza is a world-wide public health problem and emerging forms of the virus have the potential to cause a pandemic of equal or greater magnitude to the outbreaks recorded in 1918, 1957 or 1968. Vaccine development is proceeding and there also exist two classes of anti-influenza compounds. However these therapeutic modalities are neither fully effective nor widely enough available to fulfill global needs. In addition their potential usefulness against newly emergent strains is not known. Efforts are needed to develop novel agents against influenza virus, including broad-spectrum agents. Identification of small molecules that inhibit NS1 function either directly or by interfering with specific cellular pathways may be a key to increasing our defense against the virus.
We have miniaturized and optimized a cell based assay in which NS1 from influenza A is expressed in the budding yeast S. cerevisiae. NS1 is a multi-functional protein that counters the host innate immune response and facilitates viral versus cellular gene expression. Expression of NS1 causes a pronounced slow growth phenotype in yeast due to its intrinsic molecular activities. Small molecules that suppress the slow growth phenotype can be identified by a straightforward growth recovery assay using optical density (OD) as the measurement. The same yeast strain not expressing NS1 was used as positive control in the yeast growth recovery assay.
Hits resulting from the primary screen and other follow-up screens, were tested in two concentrations in this viral replication assay.
NIH Chemical Genomics Center [NCGC]
NIH Molecular Libraries Probe Centers Network [MLPCN]
Assay Submitter (PI): Daniel Engel, University of Virgina
Cell monolayers were infected at an m.o.i. of 0.1 for 48 h in the presence or absence of the compound, which was added at the beginning of infection. Virus titres were determined by TCID50 analysis (Reed, L. J. & Muench, H. (1938). A simple method of estimating fifty per cent endpoints. Am J Epidemiol 27, 493-497)
For the molecule `COc1cc(-c2c(C#N)c(N)nc3c2c(C)nn3-c2ccc(Cl)cc2)cc(OC)c1OC`, the viral titer (log10 TCID50) is 9 (active).

On to `COc1cc(-c2c3c(C)nn(-c4ccccc4)c3nc3[nH]c(=O)[nH]c(=O)c23)cc(OC)c1O`, for which the viral titer (log10 TCID50) is 8.33 (active).

For the molecule `COc1ccc(-c2c(C#N)c(N)nc3c2c(C)nn3-c2ccc(Cl)cc2)cc1OC`, the viral titer (log10 TCID50) is 9 (active).

Turning to `COc1ccc(-c2c(C#N)c(N)nc3c2c(C)nn3-c2ccc(F)cc2)cc1OC`, the viral titer (log10 TCID50) was 8.66 (active).

`COc1cc(-c2c3c(C)nn(-c4ccccc4)c3nc3[nH]c(=O)[nH]c(=O)c23)ccc1O`: the viral titer (log10 TCID50) was 8.66 (active).

As to `COc1ccc(-c2ccnc3c2c(C)nn3-c2ccc(F)cc2)cc1OC`, the viral titer (log10 TCID50) was 8.66 (active).

Take `COc1cc(-c2c(C#N)c(=O)[nH]c3c2c(C)nn3-c2ccccc2)cc(OC)c1OC`: the viral titer (log10 TCID50) was 7.66 (active).

Turning to `COc1ccc(-c2ccnc3c2c(C)nn3-c2ccc(F)cc2)cc1`, the viral titer (log10 TCID50) is 8.33 (active).

Turning to `COc1cccc(-c2ccnc3c2c(C)nn3-c2ccc(F)cc2)c1`, the viral titer (log10 TCID50) was 8.5 (active).

As for `Cc1nn(-c2ccc(F)cc2)c2nc(N)c(C#N)c(-c3ccc(O)c(O)c3)c12`, the viral titer (log10 TCID50) was 7.66 (active).

Still in this assay, the particulars now being: Influenza virus replication in cells, viral titer, at 5 µM, stronger effect = lower value.
Take `COc1cc(-c2c(C#N)c(N)nc3c2c(C)nn3-c2ccc(Cl)cc2)cc(OC)c1OC`: the viral titer (log10 TCID50) is 9.

As to `COc1cc(-c2c3c(C)nn(-c4ccccc4)c3nc3[nH]c(=O)[nH]c(=O)c23)cc(OC)c1O`, the viral titer (log10 TCID50) was 8.66.

For the molecule `COc1ccc(-c2c(C#N)c(N)nc3c2c(C)nn3-c2ccc(Cl)cc2)cc1OC`, the viral titer (log10 TCID50) was 9.

Take `COc1ccc(-c2c(C#N)c(N)nc3c2c(C)nn3-c2ccc(F)cc2)cc1OC`: the viral titer (log10 TCID50) was determined as 8.66.

The molecule `COc1cc(-c2c3c(C)nn(-c4ccccc4)c3nc3[nH]c(=O)[nH]c(=O)c23)ccc1O` came in with a viral titer (log10 TCID50) of 8.66.

Take `COc1ccc(-c2ccnc3c2c(C)nn3-c2ccc(F)cc2)cc1OC`: the viral titer (log10 TCID50) was found to be 9.

In the case of `COc1cc(-c2c(C#N)c(=O)[nH]c3c2c(C)nn3-c2ccccc2)cc(OC)c1OC`, the viral titer (log10 TCID50) amounted to 8.5.

Take `COc1ccc(-c2ccnc3c2c(C)nn3-c2ccc(F)cc2)cc1`: the viral titer (log10 TCID50) came out at 9.

Molecule `COc1cccc(-c2ccnc3c2c(C)nn3-c2ccc(F)cc2)c1` had a viral titer (log10 TCID50) of 9.

With `Cc1nn(-c2ccc(F)cc2)c2nc(N)c(C#N)c(-c3ccc(O)c(O)c3)c12`, the viral titer (log10 TCID50) stood at 8.5.

Values taken from PubChem BioAssay AID602454 (National Center for Advancing Translational Sciences (NCATS), 2012).
